# Vif-APOBEC3F blk – inhibitors of Vif-A3F interaction | HeLa A3F-eYFP + Vif (tagged APOBEC3F with the HIV-1 protein that degrades it), YFP fluorescence increase | Potency, µM (highest dose often 46.1 µM), for the others: top-dose activity, negative = active | 0.2% of 390,000 active | AID 602313; also: potency is read from the fitted curve at half-maximal effect; % of control where 0% means no effect; nearly all actives have a fitted effect of over 65% in size
#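 HeLa cells stably expressing Vif plus C-terminally eYFP-tagged A3F were seeded, incubated overnight at 37 deg C, dosed with compound, incubated overnight again at 37 deg C. Yellow fluorescence (Ex 488/Em 500-530) reported blocked Vif-mediated A3F-eYFP degradation.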
# ALOX12 inh – inhibitors of human 12S-lipoxygenase ALOX12. P18054. purified 12hLO, xylenol orange hydroperoxide absorbance. Potency, µM (titrated, usually from 108 µM), for the others: at the top dose activity change, negative = inhibition, most hits filed as inhibitors. 1.1% of 580,000 active. AID 1671190; also: potency is read from the fitted curve at half-maximal effect; % is scaled to controls: 0 for no effect and ±100 for the full control effect
#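 Purified human 12hLO (150 nM final) in 25 mM Hepes, 0.01% Triton X-100, pH 7.0 was preincubated 15 min at room temperature with compound. Then 40 uM arachidonic acid was added, 30 min. Hydroperoxide was read by Fe-XO absorbance ratio 573/405 nm.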
# TSG101-PTAP inh – blocks PTAP/TSG101 interaction to inhibit HIV-1 budding; Q99816; Fluorescence polarization, FITC-PTAP peptide / Tsg101 binding; Potency, µM (titrated, usually from 115 µM), for the others: at the highest dose activity change, negative = inhibition, hits mostly inhibitors; 340,000 tested, under 10 active; active = well fitted inhibition curve with a large enough effect in the main read-out, with a control signal flat, not every such curve was filed as active; inconclusive = small, poorly fitted or top-dose-only effect, or effect the other way, or a change in a side signal; inactive = no such curve, though single readings can be large or run the other way; also: potency is read from the fitted curve at half-maximal effect; % of control where 0% means no effect
#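 Fluorescence anisotropy tracks displacement of a FITC-tagged PTAP peptide (50 nM) from the Tsg101 binding domain (10 uM), following a 20 min room-temperature incubation at pH 7.5.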
# Vif-APOBEC3G blk – blocks the Vif interaction with human APOBEC3G; Q9HC16; HeLa A3G-eYFP + Vif (tagged APOBEC3G with the HIV-1 protein that degrades it), YFP fluorescence, overnight; Potency, µM (top dose mostly 46.1 µM), for inactives: at the highest dose activity, negative = active, hits mostly inhibitors; 0.076% of 410,000 active; also: potency is read from the fitted curve at half-maximal effect; % is scaled to controls: 0 for no effect and ±100 for the full control effect; nearly all actives have a fitted effect of over 60% in size
#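 Read-out is eYFP fluorescence (Ex 488/Em 500-530) from Vif-expressing HeLa A3G-eYFP cells; more signal means A3G escaped Vif-mediated degradation. Cells plated overnight, compound pinned in, incubated overnight at 37 deg C.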
# ASM inhibitor – human S-ASM enzyme inhibition; Potency, µM (top dose mostly 57.5 µM), for the others: at the highest dose activity change, negative = inhibition, most hits filed as inhibitors; AID 504937; 0.006% of 340,000 active; placental ASM, HMU-PC fluorogenic substrate, 60 min; also: potency is read from the fitted curve at half-maximal effect
# Target sequence (P17405 47-631 limits assumed): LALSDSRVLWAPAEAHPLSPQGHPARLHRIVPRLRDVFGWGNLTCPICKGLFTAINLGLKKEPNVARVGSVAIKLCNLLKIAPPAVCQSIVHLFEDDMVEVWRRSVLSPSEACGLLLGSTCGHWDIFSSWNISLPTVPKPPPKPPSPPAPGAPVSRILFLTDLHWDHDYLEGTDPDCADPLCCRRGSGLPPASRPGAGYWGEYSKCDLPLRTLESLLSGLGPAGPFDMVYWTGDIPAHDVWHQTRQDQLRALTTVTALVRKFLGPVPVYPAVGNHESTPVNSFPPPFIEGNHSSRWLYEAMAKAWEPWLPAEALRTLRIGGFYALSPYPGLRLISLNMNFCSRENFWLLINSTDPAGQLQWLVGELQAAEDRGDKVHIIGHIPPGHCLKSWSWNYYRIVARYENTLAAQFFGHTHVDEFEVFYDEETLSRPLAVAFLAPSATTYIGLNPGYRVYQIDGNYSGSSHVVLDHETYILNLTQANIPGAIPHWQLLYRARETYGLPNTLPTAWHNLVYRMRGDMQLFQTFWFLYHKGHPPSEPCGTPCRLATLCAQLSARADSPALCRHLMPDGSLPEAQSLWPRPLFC
#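 qHTS format. ASM enzyme prepared from human placenta hydrolyses the fluorogenic substrate HMU-PC0 (9 uM final) over 60 min at 37 °C after a 10 min compound preincubation.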
# pAkt inh – blocks phosphorylation of Akt. Neuro2A IGF-stimulated pAkt S473 HTRF, 20 min; hits give low values. activity change, % for hits at 50 µM. 0.32% of 360,000 active; in the data active = activity change below about -80%; inconclusive = mostly about -51% to -80%; also: % is scaled to controls: 0 for no effect and ±100 for the full control effect
#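 Single-point screen (50 µM final compound) in Neuro2A cells stimulated 20 min with 6 nM IGF at 37 deg C. After lysis, Ser473-phosphorylated Akt read by HTRF (ex 330 nm, em 615/665 nm) as the 665/615 ratio.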
# The depositor's hits bear a star; i = inactive; ? = inconclusive; · = not tested or not shown; [ ] = dose if it differs, or a comment. A selection: hits, their analogues and other compounds. The true share with any hit is near 1.4%. Unless noted, calls follow the shape of the dose curve; as a rule, active = well fitted curve in the direction sought with a large enough effect; inconclusive = small, poorly fitted or top-dose-only effect, or another doubt; inactive = no such curve, though single readings can be large; an effect the other way counts as inactive or inconclusive.
SMILES,Vif-APOBEC3F blk,ALOX12 inh,TSG101-PTAP inh,Vif-APOBEC3G blk,ASM inhibitor,pAkt inh
COc1cc(NC(=S)NC(=O)c2cccs2)ccc1NC(=O)C(C)C,?,7.1µM*,-2%,-7%,0%,i
Cc1ccc(/C=C2\SC(=S)N(NS(=O)(=O)c3ccc(C)cc3)C2=O)cc1,-4%,35µM*,-6%,-2%,-18%,i
CCc1cc(C(c2ccccc2OC)N2CCN(C)CC2)c(NC(=O)c2ccco2)s1 (stereo not drawn),·,40µM*,·,·,·,·
Nc1c(C(=O)c2ccc(Cl)cc2)sc2nc3c(cc12)CCC3,25µM*,-21%,0%,-8%,-12%,i
Cc1ccc2c(c1)N(C)/C(=C/c1cccc[n+]1CCO)S2,13µM*,-57%,0%,?,-11%,i
CC1=CCC2C(C1)C2(C)C (stereo not drawn),·,79µM*,·,·,·,·
N#Cc1ccc(/C=N/Nc2ccccc2C(F)(F)F)cc1,·,10µM*,·,·,·,·
O=C1c2nc3cc(-c4ccco4)[nH]n3c(=O)c2CN1Cc1ccccc1,17%,22µM*,1%,1%,225%,i
COC(=O)Cc1nnc(Nc2cccc(C)c2)c2ccccc12,2%,?,-2%,-2%,1%,i
CC(=O)C1=C(C)N(Cc2ccc(Br)cc2)C(=S)NC1c1cccc(Br)c1 (stereo not drawn),·,32µM*,·,·,·,·
Cc1ccc(-c2noc(CCC(=O)N(C)c3ccccc3F)n2)cc1,10%,-17%,·,3%,·,·
COCCCNC(=O)C1(C)CN(C)Cc2ccc(NCc3ccccc3)nc21 (stereo not drawn),·,34%[176 µM],·,·,·,·
COc1ccc(S(=O)(=O)c2c(C)c(C)n(Cc3ccccc3)c2NC(=O)C(C)C)cc1,·,10%,·,·,·,·
COc1ccc(-c2cc(N3CCC(NC(=O)C4COc5ccccc5O4)CC3)n[nH]2)cc1 (stereo not drawn),·,4%,·,·,·,·
CC1(C)CC(NC(=O)COc2ccc3ccccc3c2)CC(C)(C)N1,9%,-8%,-3%,0%,-2%,-115%*
O=C(C[C@H]1C[C@H](C(=O)N2CCOCC2)[C@@]2(CCC3CCCC3)c3[nH]c4cc(-c5ccco5)ccc4c3CCN2C1=O)NCCN1CCOCC1,-5%,45µM*,-15%,-26%,3%,i
O=C(Nc1cccc(-c2nc3ccccc3o2)c1)c1ccccc1Br,·,-6%,·,·,·,·
COc1cccc(-c2nnc(SCC(=O)N3CCCc4ccccc43)o2)c1,0%,0%,-4%,-6%,-3%,i
CCCCCC1CCC(c2ccc(C(=O)CCN(C)C)cc2)CC1 (stereo not drawn),·,7.9µM*,·,·,·,·
CCC1CCCCN1C(=O)Cn1cnc2c1c(=O)n(C)c(=O)n2C (stereo not drawn),·,5%,·,·,·,·
O=C(Nc1ccccc1C(=O)O)c1cccc(S(=O)(=O)Nc2ccc(Br)cc2)c1,3%,16µM*,-3%,-4%,4%,i
Cc1ccc(-c2noc([C@@H]3Cc4nc[nH]c4CN3Cc3ccccc3)n2)cc1,·,28%[176 µM],·,·,·,·
CCCc1sc(C(=O)Nc2ccccc2O)cc1CC,·,13µM*,·,·,·,·
O=C(CCN1CCN(c2ccccc2F)CC1)Nc1ccc(F)cc1,-2%,11%,-3%,0%,-1%,i
O=C(CSc1ccc2c(c1)OCCCO2)Nc1cccc2ccccc12,·,16µM*,·,·,·,·
SMILES,Vif-APOBEC3F blk,ALOX12 inh,TSG101-PTAP inh,Vif-APOBEC3G blk,ASM inhibitor,pAkt inh
O=C(/C=C/c1ccco1)NCC1OCCc2ccccc21 (stereo not drawn),?,45µM*,-3%,-3%,-5%,i
Clc1cccc(N2CCN(Cc3ccc(Br)o3)CC2)c1,1%,?,-3%,0%,4%,i
O=C(O)C1Nc2c(Cl)cc(Cl)c(Cl)c2C2C=CCC12 (stereo not drawn),-2%,3.2µM*,-11%,0%,-2%,i
CCCc1cc(C(N)=O)c(NC(=O)c2cc(C)on2)s1,-1%,?,0%,0%,-3%,i
Cc1ccc(Nc2nc(Cl)c(C=O)s2)cc1Cl,22µM*,15%,0%,?,55%,i
O=C(NCc1ccco1)C12CC3CC(CC(C3)C1)C2,3%,-17%,-4%,1%,3%,i
O=C1CSC(=S)N1Cc1cccnc1,11µM*,0%,-2%,?,-1%,·
Cc1ccc(C(=O)CSc2cc(C)[nH]c(=O)n2)cc1,-2%,?,0%,-2%,-13%,i
COc1cc(C(=O)Nc2ccc3oc(=O)ccc3c2)ccc1OC(F)F,·,13%,·,·,·,·
O=S(CC(O)c1ccccc1)c1ccccc1 (stereo not drawn),-4%,28µM*,·,-1%,·,i
Cc1ccc(NC(=S)NCCc2c[nH]c3ccccc23)cc1,-4%,?,-4%,8%,-8%,i
Cc1ccc(-n2c(-c3ccc(Cl)cc3)n[nH]c2=S)c(C)c1,0%,?,-16%,1%,-8%,i
COCC1CN(C2CCC2)CC12CCN(Cc1cccc(OC)c1OC)CC2 (stereo not drawn),·,48%,·,·,·,·
C=C(C)C[C@H]1CC=C[C@H](CC(=C)C)[N+]1(C)C,·,18µM*,·,·,·,·
COC(=O)C(O)(CC(=O)Nc1ccccc1OC)C(F)(F)F (stereo not drawn),·,-21%,-8%,1%,2%,-99%*
Cc1ccc(-n2c(C3CCN(C(=O)COc4ccc(F)cc4)CC3)n[nH]c2=O)cc1,·,45µM*,·,·,·,·
CC1(C)CN=C(SCc2ccc(C(C)(C)C)cc2)NC1,·,-10%,·,·,·,·
CCOC(=O)c1ccc(NC(=O)c2nsc3ccccc23)cc1,·,45µM*,·,·,·,·
Oc1nc(Nc2cccc(Cl)c2)sc1/C=C1\C=Nc2ccccc21,-9%,-20%,2%,-15%,-22%,i
COc1ccc(C(=O)N2CCC3(CC2)NC(=O)N(Cc2ccc(F)cc2)C3=O)c(OC)c1,·,1%,·,·,·,·
CC1=NC(=O)C(N=Nc2ccccc2)N1c1ccccc1 (stereo not drawn),-2%,84%,-2%,2%,-14%,i
CC1CCN(S(=O)(=O)c2ccc3c(c2)C(Cl)(Cl)C(=O)N3)CC1,-25%,40µM*,·,?,·,i
O=[N+]([O-])c1ccc(N/N=C/c2c[nH]c3ccccc23)c(S(=O)(=O)Nc2ccc(Cl)cc2)c1,25µM*,?,9%,?,-24%,i
CCCCCc1ccc(-c2ccc(C(=O)Oc3ccc(OCCCC)cc3)cc2)nc1,·,28%,·,·,·,·
N#CC1=C2SCN(Cc3ccccc3)CN2C(=O)CC1c1ccccc1F (stereo not drawn),-6%,·,0%,0%,12%,i
O=C(NCc1cccnc1)C1CCN(S(=O)(=O)c2cccc(OC(F)(F)F)c2)CC1,·,42%,·,·,·,·
COc1ccc(NC(=O)CCCn2c(=O)[nH]c3ccccc3c2=O)cc1,·,-6%,0%,0%,-2%,-110%*
CC1CCCN(c2nnc(NC(=O)Nc3ccc(F)c(Cl)c3)s2)C1 (stereo not drawn),·,20%,·,·,·,·
C=CCn1c(SCC(=O)Nc2sccc2C(N)=O)nc2sc(CC)cc2c1=O,-1%,-17%,1%,?,-9%,-111%*
